# According to ChEMBL document CHEMBL4513216, “Probing the Open Global Health Chemical Diversity Library for Multistage-Active Starting Points for Next-Generation Antimalarials” (ACS Infect Dis, 2020):
# The whole screen tested about 69,000 compounds, of which about 8,600 (12%) showed an effect of 50% or more. What follows is part of a selection rich in strong results, with near analogues and random picks from the rest.
# Tested on: Plasmodium berghei
# Assay: Screen against P. berghei liver stage (PbLuc), transformed with Luciferase, at 10uM
# Type: functional, HepG2
# Conditions: tested at 10 uM
row,Compound,INHIBITION [%]
1,Cc1ccc(CN2CCNC(C(=O)NC3CC3)C2)cc1C (stereo not drawn),-2.25
2,CC(C)C1CN(C(=O)c2cccs2)CCS1 (stereo not drawn),29.5
3,Cc1cc(C2CCCN(CC(=O)N3CCCc4ccccc43)C2)n[nH]1 (stereo not drawn),19.9
4,Cc1cc(CN2CCCC(NS(C)(=O)=O)C2)ccc1-n1cncn1 (stereo not drawn),-3.14
5,Cc1ccc(NC2CCN(C(=O)COC3CCCC3)CC2)nn1,-28.4
6,Cc1n[nH]cc1CNC(=O)Nc1cccc(OCC(F)(F)F)c1,60.3
7,CCN(Cc1noc(CC(C)C)n1)Cc1ccccc1Cl,50.8
8,Cc1ccccc1NC(=O)NCC(C)(O)c1cccs1 (stereo not drawn),48.8
9,O=C(NCCOc1ccc(Cl)cn1)Nc1ccccn1,-34.8
10,CN1CCCCC1c1ncc2c(n1)CCN(Cc1ccccc1Cl)C2 (stereo not drawn),51.7
11,Cc1cc2n(n1)CC(CNCc1cnn(C)c1)CN2 (stereo not drawn),33.7
12,CC(C)C(=O)Nc1cc(C(=O)NC2CC(C)(C)NC(C)(C)C2)nn1C,44.6
13,CC(C)N(CCCNC(=O)C1CC1)S(C)(=O)=O,5.91
14,Clc1ccc(OCCCN2CCN(c3cnccn3)CC2)cc1,54.4
15,O=C(c1csc(-c2ccco2)n1)N1CCOc2ncccc21,-178
16,Cc1cc(N2CCCC2)c(C#N)c(C)n1,4.62
17,Cc1cnc(N2CC3(CCN(Cc4cccnc4)C3)C2)nc1,27.2
18,Cc1nsc(NC(=O)N2CCCCC2CCCO)n1 (stereo not drawn),48
19,Cc1cccc(OC2(C(=O)O)CCN(C(=O)CCc3ccco3)CC2)c1,16.6
20,c1ccc(CN2Cc3nccn3CC(Cn3cccn3)C2)nc1 (stereo not drawn),56.6
21,Cc1cc(N2CCCCC2)c(C#N)c(C)n1,25.2
22,COCC(C)NC(=O)N1CCN(S(C)(=O)=O)CC1 (stereo not drawn),5.91
23,CN1CCC(Oc2ccc(NC(=O)c3ccccc3)cc2)CC1,21.7
24,COCCCN1CCc2cncnc2C1,40.3
25,O=C(O)c1cnc(OCC2CC2)c(Br)c1,-4.56
26,Cc1ccccc1CC(=O)NS(=O)(=O)c1cccc2cnccc12,40.6
27,CCOc1cccc2c1OCC(=O)N(c1ccc3c(c1)OCO3)C2,14.9
28,CC1(c2[nH]ncc2C(N)=O)CCN(c2ncccn2)CC1,26.3
